A selection: hits, their analogues and other compounds. The true share with any hit is near 2.9%.
dFosB activator: activators of mouse delta FosB homodimer | AID 493131 | activation, % at 25 µM | 340,000 compounds, 0.99% hits | purified delta FosB, TAMRA-CDK5 oligo fluorescence polarization; percent of positive-control signal above neutral wells | P13346;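 active = mean activation above about 17%, with every replicate also reaching it, limit read from the data, passing the limit was not always enough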
Target sequence (P13346 whole entry, looked up): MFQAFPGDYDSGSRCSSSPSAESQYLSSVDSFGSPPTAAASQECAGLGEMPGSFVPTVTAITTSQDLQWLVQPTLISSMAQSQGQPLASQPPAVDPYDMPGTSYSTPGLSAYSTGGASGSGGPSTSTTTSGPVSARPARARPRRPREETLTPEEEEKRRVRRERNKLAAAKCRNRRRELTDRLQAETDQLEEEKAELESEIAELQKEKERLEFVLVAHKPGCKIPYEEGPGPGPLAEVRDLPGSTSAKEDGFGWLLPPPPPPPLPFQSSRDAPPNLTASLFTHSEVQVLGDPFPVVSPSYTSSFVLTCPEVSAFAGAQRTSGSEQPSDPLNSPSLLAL
FID counter: fluorescent intercalator displacement, NS3 helicase counter-screen; inhibition, % at 7.9 µM; DNA fluorescent intercalator displacement, fluorescence; AID 1845; 290,000 compounds, 0.17% hits; in the data active = inhibition above about 37%;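 note: 0% = vehicle and 100% = reference compound; higher means more ethidium bromide displaced from hairpin DNA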
MEKK2mut PB1 HTS: signal of MEK5 binding to mutant human MEKK2 PB1 domain. bead flow cytometry, Alexa488-MEK5 binding to MEKK2 mutant. percent response, % at 10 µM. 290,000 compounds, 0.35% hits. AID 1530; in the data active = percent response above about 24%, passing the limit was not always enough
MEKK3 PB1 HTS: raises or lowers MEK5 binding to the human MEKK3 PB1 domain | Q99759 | bead-based flow cytometry, Alexa488-MEK5 binding to MEKK3; actives lie on both sides; 0 = blocked by unlabeled MEK5, 100 = vehicle | binding response (% of control), % at 10 µM | 290,000 compounds, 1.4% hits | AID 1529;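 active = binding response more than 3 SD above or below the average of its plate-row segment, actives on both sides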;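 note: Alexa488 bead fluorescence after subtracting the streptavidin-only scavenger bead signal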
MEKK2 WT-MEK5: raises or lowers MEK5 binding to wildtype human MEKK2 PB1 domain; Q9Y2U5; bead flow cytometry, Alexa488-MEK5 binding to MEKK2 WT; actives lie on both sides; binding response (% of control), % at 10 µM; 290,000 compounds, 1.1% hits; in the data active = binding response below about 67% or above about 130%
MEKK2wt confirm: raises or lowers MEK5 binding to wildtype human MEKK2, retest. shares compounds with MEKK3 PB1 HTS. bead flow cytometry, Alexa488-MEK5 binding to MEKK2 WT; actives lie on both sides. binding response (% of control), % at 10 µM. 5,900 compounds, 2.4% hits; in the data active = binding response below about 16% or above about 210%; inactive = in between
MEKK2mut confirm: signal of MEK5 binding to mutant human MEKK2, retest; shares compounds with MEKK3 PB1 HTS; bead flow cytometry, Alexa488-MEK5 binding to MEKK2 mutant; percent response, % at 10 µM; 5,900 compounds, 2% hits; in the data active = percent response mostly above about 71%, no sharp cut-off; inactive = mostly below about 38%;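 note: higher means compound restores mutant binding toward wildtype level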
MEKK3 confirm: confirmation of inhibitors of MEK5 binding to human MEKK3; shares compounds with MEKK3 PB1 HTS; bead flow cytometry, Alexa488-MEK5 binding to MEKK3; active compounds read low; binding response (% of control), % at 10 µM; 5,900 compounds, 1.8% hits;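 active = binding response below 72% of control, or above a set upper limit, though filed actives all read lower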;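 note: 100% = DMSO only wells and 0% = binding blocked by excess unlabeled MEK5; lower values mean stronger disruption of MEK5 binding to MEKK3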
The depositor's hits bear a star; · = no result given; [ ] = remark or other dose.

SMILES	dFosB activator	FID counter	MEKK2mut PB1 HTS	MEKK3 PB1 HTS	MEKK2 WT-MEK5	MEKK2wt confirm	MEKK2mut confirm	MEKK3 confirm
O=C(NC(=S)N1CCN(c2ccccn2)CC1)c1ccco1	7	9	-8	98	95	·	·	·
CCN(CC)S(=O)(=O)c1cc(C(=O)OCC(=O)Nc2cccc(C)c2C)ccc1F	-7	-19	0	129*	103	94	1	100
Cc1ccc(/C=N/n2nnnc2N)cc1[N+](=O)[O-]	-2	3	10	128*	126	103	0	103
CC1(C)Cc2c(c(N3CCCC3)nc3sc4c(N5CCNCC5)ncnc4c23)CO1	·	1	17	102	130	·	·	·
Cc1cc(NS(=O)(=O)c2ccc(NC(=O)CSc3nnc(-c4ccco4)n3C)cc2)nc(C)n1	-4	-4	1	141*	111	110	11	107
CC12CCC(C(=O)NNc3ccc([N+](=O)[O-])cc3)(OC1=O)C2(C)C (stereo unspecified)	-1	-17	29	132*	129	103	4	104
O=C(Oc1coc(CSc2nnc(NC(=O)C3CC3)s2)cc1=O)c1c(F)cccc1F	-1	0	-1	64*[inhibitor]	84	102	5	107
O=C(Cn1cnc2ccccc21)N/N=C/c1ccccc1[N+](=O)[O-]	-2	-6	0	138*	105	99	0	97
CCOc1ccc(NC(=S)N2C3CCCC2CC(NC(=O)C2CC2)C3)cc1 (stereo unspecified)	-3	-13	0	100	93	·	·	·
COc1ccc(-c2nc(-c3ccccc3)nc(N3CCN(C)CC3)c2C#N)cc1	-4	-3	6	105	152*	154	28	107
CCn1ncc(CN2CCCC(C(=O)Nc3cccc(-c4cc5ccccc5[nH]4)c3)C2)c1C (stereo unspecified)	-13	20	24*	108	161*	168	36	113
Cc1ccc(Cn2cnc3ccccc32)cc1C	-5	-12	-1	74*[inhibitor]	98	108	4	107
CCOC(=O)c1c(C)[nH]c(O)c1C=Nc1ccc(C(F)(F)F)cc1	-5	-11	6	132*	119	98	-1	100
CC(C)(C)c1ccc(-c2nc(C#N)c(N3CCC(C(N)=O)CC3)o2)cc1	-12	-22	2	105	107	·	·	·
CC(C)Cn1c(NCCO)nc2ccccc21	-5	0	-14	61*[inhibitor]	70	100	9	101
CCOC(=O)CNC(=O)CSc1nnc(Cn2cnc3ccccc32)n1C	-2	2	6	126*	118	103	2	102
CCN(CC)S(=O)(=O)c1ccc(N2CCOCC2)c(NC(=O)c2cc3ccccc3oc2=O)c1	1	-25	-4	100	98	·	·	·
CC(C)Cn1c(CN2CCN(C(=O)c3ccco3)CC2)nc2c1c(=O)n(C)c(=O)n2C	1	-29	3	141*	125	101	1	103
COc1ccc(C)cc1NC(=O)COC(C)=O	-8	-6	-5	74*[inhibitor]	79	101	0	103
FC(F)(F)c1cccc(NC(=S)N(CCCN2CCCC2)Cc2cccn2Cc2ccc(Cl)cc2)c1	45*	36	6	93	243*	259*	64	104
CNC(=O)c1nn(-c2ccc(C)cc2)ccc1=O	-3	5	25*	118	122	97	-7	98
Cc1ccc(C)c(Nc2nc3c(S(=O)(=O)c4ccccc4)nnn3c3ccccc23)c1	1	0	0	107	108	·	·	·
CN1CCN(C2Cc3cc(F)ccc3Sc3ccc(Cl)cc32)CC1 (stereo unspecified)	7	·	·	·	·	·	·	·
O=C(NNC(=S)Nc1ccccc1)c1ccccc1[N+](=O)[O-]	-4	-3	-18	5.0*[inhibitor]	7.0*[inhibitor]	109	3	103
O=C(Oc1ccccc1F)c1ccc2c(=O)n3c(nc2c1)CCC3	-11	·	·	·	·	·	·	·
SMILES	dFosB activator	FID counter	MEKK2mut PB1 HTS	MEKK3 PB1 HTS	MEKK2 WT-MEK5	MEKK2wt confirm	MEKK2mut confirm	MEKK3 confirm
O=C(CSC1=NCCS1)c1ccc(Cl)cc1	-12	-1	129*	115	282*	104	-6	102
CCOc1ccc(NS(=O)(=O)c2ccc(NC(=O)c3ccccn3)cc2)cc1	1	·	·	·	·	·	·	·
Nc1ncnc2c(C3OC(CO)C(O)C3O)scc12 (stereo unspecified)	-2	·	·	·	·	·	·	·
CCCNS(=O)(=O)c1ccc(OCC(=O)N2CCOCC2)cc1	3	-3	-5	69*[inhibitor]	88	99	-2	101
Cc1cc(N)n(-c2ccccc2)n1	-1	-4	·	·	·	·	·	·
Cc1ccnc(Cc2ccccc2)n1	1	-4	-3	100	98	·	·	·
CCOC(=O)N1CCC(Nc2ccc(N3C(=O)C4CCCCC4C3=O)cc2[N+](=O)[O-])CC1 (stereo unspecified)	-12	-22	-12	96	92	·	·	·
Cc1ccc(-c2c(C(=O)N/N=C/c3ccncc3)nnn2-c2nonc2N)cc1	-18	-14	4	101	101	·	·	·
CC(=O)c1ccc(S(=O)(=O)N2CCN(CC(=O)Nc3ccnn3C3CCCC3)CC2)cc1	-5	·	·	·	·	·	·	·
CC(C)CC(NC(=O)C1CCC(C)CC1)C(=O)Nc1ccccn1 (stereo unspecified)	-3	-13	-4	102	98	·	·	·
CCC(C)NC(=O)C(=O)NC1CCCC1 (stereo unspecified)	0	0	0	99	97	·	·	·
O=C(C[n+]1ccc(CCSc2ccc(F)cc2)cc1)c1ccccc1	85*	13	249*	93	61*	149	27	101
O=c1cc(NCCCO)c2ccccc2o1	1	-3	1	101	94	·	·	·
Cc1c(NC(=O)c2ccccc2F)c(=O)n(-c2ccccc2)n1C	-8	3	-32	23*[inhibitor]	41*[inhibitor]	101	2	106
